# According to PubChem BioAssay AID1159580 (chemical genetic matrix, 2015):
# “And” between values parts separate entries of the source, which are not always exact repeats. Equal values may be shown once. The campaign covered roughly 5,500 compounds. About 2,000 (36%) were called active. Roughly 18% stayed inconclusive and do not appear here. The list shows a part of the results. Unmarked numbers belong to inactive results. Rule as the data show it: active = normalized growth mostly below about 0.91 (no sharp cut-off); inconclusive = no clear call, values can overlap the other calls; inactive = mostly above about 0.92.
# Assay: chemical genetic growth profiling, strain panel (AID 1159580);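 also: tested at 20 µM; growth read once vehicle control cultures reached saturation at 30 °C; 1 = growth at the plate median or of vehicle wells; lower values mean less growth of the strain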
# Conditions: growth OD
# [1] = S. cerevisiae deletion strains, locus YPL241C, strain CIN2, active compounds read low
structure (smiles),measurement,setting,value
Oc1c(Cl)c(Cl)c(Cl)c(Cl)c1Cl,normalized growth,"S. cerevisiae deletion strains, locus YAL013W, strain DEP1, active compounds read low",0.885 (active)
same,normalized growth,"S. cerevisiae deletion strains, locus YBR021W, strain FUR4, active compounds read low",0.636 (active)
same,normalized growth,"S. cerevisiae deletion strains, locus YBR229C, strain ROT2, active compounds read low",0.845 (active)
same,normalized growth,"S. cerevisiae deletion strains, locus YCL029C, strain bik1, active compounds read low",0.672 (active)
same,normalized growth,"S. cerevisiae deletion strains, locus YDL035C, strain GPR1, active compounds read low",0.834 (active)
same,normalized growth,"S. cerevisiae deletion strains, locus YDL074C, strain BRE1, active compounds read low",0.704 (active)
same,normalized growth,"S. cerevisiae deletion strains, locus YDL101C, strain DUN1, active compounds read low",0.885 (active)
same,normalized growth,"S. cerevisiae deletion strains, locus YDL134C, strain PPH21, active compounds read low",0.816 (active)
same,normalized growth,"S. cerevisiae deletion strains, locus YDL185W, strain tfp1, active compounds read low",0.176 (active)
same,normalized growth,"S. cerevisiae deletion strains, locus YDL192W, strain arf1, active compounds read low",0.811 (active)
same,normalized growth,"S. cerevisiae deletion strains, locus YDR101C, strain arx1, active compounds read low",0.758 (active)
same,normalized growth,"S. cerevisiae deletion strains, locus YDR150W, strain NUM1, active compounds read low",0.786 (active)
same,normalized growth,"S. cerevisiae deletion strains, locus YDR162C, strain NBP2, active compounds read low",0.607 (active)
same,normalized growth,"S. cerevisiae deletion strains, locus YDR318W, strain mcm21, active compounds read low",0.686 (active)
same,normalized growth,"S. cerevisiae deletion strains, locus YDR388W, active compounds read low",0.763 (active)
same,normalized growth,"S. cerevisiae deletion strains, locus YDR502C, strain sam2, active compounds read low",0.73 (active)
same,normalized growth,"S. cerevisiae deletion strains, locus YEL061C, strain CIN8, active compounds read low",0.819 (active)
same,normalized growth,"S. cerevisiae deletion strains, locus YER110C, active compounds read low",0.383 (active)
same,normalized growth,"S. cerevisiae deletion strains, locus YER155C, strain BEM2, active compounds read low",0.669 (active)
same,normalized growth,"S. cerevisiae deletion strains, locus YER167W, strain BCK2, active compounds read low",0.659 (active)
same,normalized growth,"S. cerevisiae deletion strains, locus YGL078C, strain dbp3, active compounds read low",0.759 (active)
same,normalized growth,"S. cerevisiae deletion strains, locus YGL086W, strain mad1, active compounds read low",0.772 (active)
same,normalized growth,"S. cerevisiae deletion strains, locus YGL248W, strain PDE1, active compounds read low",0.818 (active)
same,normalized growth,"S. cerevisiae deletion strains, locus YGR078C, strain PAC10, active compounds read low",0.745 (active)
same,normalized growth,"S. cerevisiae deletion strains, locus YGR135W, strain pre9, active compounds read low",0.732 (active)
same,normalized growth,"S. cerevisiae deletion strains, locus YGR229C, strain SMI1, active compounds read low",0.594 (active)
same,normalized growth,"S. cerevisiae deletion strains, locus YGR252W, strain gcn5, active compounds read low",0.637 (active)
same,normalized growth,"S. cerevisiae deletion strains, locus YHR030C, strain SLT2, active compounds read low",0.792 (active) and 0.128 (active)
same,normalized growth,"S. cerevisiae deletion strains, locus YHR079C, strain IRE1 (second series), active compounds read low",0.659 (active)
same,normalized growth,"S. cerevisiae deletion strains, locus YHR079C, strain IRE1, active compounds read low",0.111 (active)
same,normalized growth,"S. cerevisiae deletion strains, locus YHR094C, strain hxt1, active compounds read low",0.75 (active)
same,normalized growth,"S. cerevisiae deletion strains, locus YHR129C, strain ARP1, active compounds read low",0.775 (active)
same,normalized growth,"S. cerevisiae deletion strains, locus YHR200W, strain rpn10, active compounds read low",0.755 (active)
same,normalized growth,"S. cerevisiae deletion strains, locus YIL066C, strain RNR3, active compounds read low",0.71 (active)
same,normalized growth,"S. cerevisiae deletion strains, locus YIL073C, strain SPO22, active compounds read low",0.801
same,normalized growth,"S. cerevisiae deletion strains, locus YIL125W, strain kgd1, active compounds read low",0.463 (active)
same,normalized growth,"S. cerevisiae deletion strains, locus YIR030C, strain dcg1, active compounds read low",0.688 (active)
same,normalized growth,"S. cerevisiae deletion strains, locus YJL095W, strain BCK1, active compounds read low",0.635 (active) and 0.181 (active)
same,normalized growth,"S. cerevisiae deletion strains, locus YJL134W, strain LCB3, active compounds read low",0.835 (active)
same,normalized growth,"S. cerevisiae deletion strains, locus YJL168C, strain set2, active compounds read low",0.757 (active)
same,normalized growth,"S. cerevisiae deletion strains, locus YJL187C, strain SWE1 (second series), active compounds read low",0.818 (active)
same,normalized growth,"S. cerevisiae deletion strains, locus YJR043C, strain POL32, active compounds read low",0.716 (active)
same,normalized growth,"S. cerevisiae deletion strains, locus YJR066W, strain TOR1, active compounds read low",0.00405 (active)
same,normalized growth,"S. cerevisiae deletion strains, locus YJR075W, strain HOC1, active compounds read low",0.71 (active)
same,normalized growth,"S. cerevisiae deletion strains, locus YKL009W, strain mrt4, active compounds read low",0.569 (active)
same,normalized growth,"S. cerevisiae deletion strains, locus YKL068W, active compounds read low",0.759 (active)
same,normalized growth,"S. cerevisiae deletion strains, locus YKL085W, strain MDH1 (second series), active compounds read low",0.647 (active)
same,normalized growth,"S. cerevisiae deletion strains, locus YKL085W, strain MDH1, active compounds read low",0.647 (active)
same,normalized growth,"S. cerevisiae deletion strains, locus YKL190W, strain CNB1, active compounds read low",0.811 (active)
same,normalized growth,"S. cerevisiae deletion strains, locus YKR001C, strain vps1, active compounds read low",0.3 (active)
same,normalized growth,"S. cerevisiae deletion strains, locus YLR039C, strain RIC1, active compounds read low",0.332 (active)
same,normalized growth,"S. cerevisiae deletion strains, locus YLR058C, strain SHM2, active compounds read low",0.801 (active)
same,normalized growth,"S. cerevisiae deletion strains, locus YLR102C, strain apc9, active compounds read low",0.739 (active)
same,normalized growth,"S. cerevisiae deletion strains, locus YLR113W, strain HOG1, active compounds read low",0.16 (active)
same,normalized growth,"S. cerevisiae deletion strains, locus YLR262C, strain YPT6, active compounds read low",0.365 (active)
same,normalized growth,"S. cerevisiae deletion strains, locus YLR268W, strain sec22, active compounds read low",0.718 (active)
same,normalized growth,"S. cerevisiae deletion strains, locus YLR330W, strain CHS5, active compounds read low",0.778 (active)
same,normalized growth,"S. cerevisiae deletion strains, locus YLR342W, strain FKS1 (second series), active compounds read low",0.743 (active)
same,normalized growth,"S. cerevisiae deletion strains, locus YLR371W, strain rom2, active compounds read low",0.79 (active)
same,normalized growth,"S. cerevisiae deletion strains, locus YLR418C, strain cdc73, active compounds read low",0.41 (active)
same,normalized growth,"S. cerevisiae deletion strains, locus YML016C, strain PPZ1, active compounds read low",0.831 (active)
same,normalized growth,"S. cerevisiae deletion strains, locus YML032C, strain rad52, active compounds read low",0.709 (active)
same,normalized growth,"S. cerevisiae deletion strains, locus YML124C, strain tub3, active compounds read low",0.739 (active)
same,normalized growth,"S. cerevisiae deletion strains, locus YMR078C, strain ctf18, active compounds read low",0.554 (active)
same,normalized growth,"S. cerevisiae deletion strains, locus YMR223W, strain ubp8, active compounds read low",0.73 (active)
same,normalized growth,"S. cerevisiae deletion strains, locus YMR263W, strain SAP30, active compounds read low",0.773 (active)
same,normalized growth,"S. cerevisiae deletion strains, locus YMR307W, strain GAS1, active compounds read low",0.391 (active)
same,normalized growth,"S. cerevisiae deletion strains, locus YNL067W, strain RPL9B, active compounds read low",0.791 (active)
same,normalized growth,"S. cerevisiae deletion strains, locus YNL128W, strain TEP1, active compounds read low",0.878
same,normalized growth,"S. cerevisiae deletion strains, locus YNL153C, strain GIM3, active compounds read low",0.85 (active)
same,normalized growth,"S. cerevisiae deletion strains, locus YNL183C, strain NPR1, active compounds read low",-0.00166 (active)
same,normalized growth,"S. cerevisiae deletion strains, locus YNL233W, strain BNI4, active compounds read low",0.782 (active)
same,normalized growth,"S. cerevisiae deletion strains, locus YNL250W, strain rad50, active compounds read low",0.585 (active)
same,normalized growth,"S. cerevisiae deletion strains, locus YNL271C, strain bni1, active compounds read low",0.7 (active)
same,normalized growth,"S. cerevisiae deletion strains, locus YNL298W, strain CLA4, active compounds read low",0.679 (active)
same,normalized growth,"S. cerevisiae deletion strains, locus YNL307C, strain MCK1, active compounds read low",0.226 (active)
same,normalized growth,"S. cerevisiae deletion strains, locus YNL322C, strain KRE1, active compounds read low",0.826 (active)
same,normalized growth,"S. cerevisiae deletion strains, locus YNR052C, strain pop2, active compounds read low",0.802 (active)
same,normalized growth,"S. cerevisiae deletion strains, locus YOL006C, strain TOP1, active compounds read low",0.739
same,normalized growth,"S. cerevisiae deletion strains, locus YOL012C, strain htz1",0.527
same,normalized growth,"S. cerevisiae deletion strains, locus YOL147C, strain pex11, active compounds read low",0.603 (active)
same,normalized growth,"S. cerevisiae deletion strains, locus YOR061W, strain CKA2, active compounds read low",0.826 (active)
same,normalized growth,"S. cerevisiae deletion strains, locus YOR069W, strain VPS5, active compounds read low",0.849 (active)
same,normalized growth,"S. cerevisiae deletion strains, locus YOR136W, strain idh2, active compounds read low",0.828 (active)
same,normalized growth,"S. cerevisiae deletion strains, locus YOR144C, strain elg1, active compounds read low",0.756 (active)
same,normalized growth,"S. cerevisiae deletion strains, locus YOR184W, strain ser1, active compounds read low",0.584 (active)
same,normalized growth,"S. cerevisiae deletion strains, locus YOR231W, strain MKK1, active compounds read low",0.106 (active)
same,normalized growth,"S. cerevisiae deletion strains, locus YOR316C, strain cot1, active compounds read low",0.688 (active)
same,normalized growth,"S. cerevisiae deletion strains, locus YPL055C, strain LGE1, active compounds read low",0.732 (active)
same,normalized growth,[1],0.819 (active)
same,normalized growth,"S. cerevisiae deletion strains, locus YPL256C, strain CLN2, active compounds read low",0.113 (active)
same,normalized growth,"S. cerevisiae deletion strains, locus YPR119W, strain clb2, active compounds read low",0.691 (active)
same,normalized growth,"S. cerevisiae deletion strains, locus YPR141C, strain kar3, active compounds read low",0.724 (active)
same,normalized growth,"S. cerevisiae deletion strains, locus YPR163C, strain tif3, active compounds read low",0.562 (active)
same,normalized growth,"S. cerevisiae deletion strains, locus YPR167C, strain met16, active compounds read low",0.731 (active)
same,normalized growth,"S. cerevisiae deletion strains, strain wtn01, active compounds read low",0.732 (active)
same,normalized growth,"S. cerevisiae strains, strain wild type, active compounds read low",0.809 (active)
NC(=O)COc1c(F)cc(SCCNS(=O)(=O)c2ccccc2)cc1F,normalized growth,"S. cerevisiae deletion strains, locus YAL040C, strain CLN3, active compounds read low",1.03
same,normalized growth,"S. cerevisiae deletion strains, locus YCL061C, strain MRC1 (second series), active compounds read low",1
same,normalized growth,"S. cerevisiae deletion strains, locus YDR363W, strain ESC2, active compounds read low",0.968
same,normalized growth,"S. cerevisiae deletion strains, locus YER002W, strain NOP16, active compounds read low",0.97
same,normalized growth,"S. cerevisiae deletion strains, locus YNL175C, strain NOP13, active compounds read low",0.977
same,normalized growth,"S. cerevisiae deletion strains, locus YNL197C, strain WHI3, active compounds read low",0.975
same,normalized growth,"S. cerevisiae deletion strains, locus YNL224C, strain SQS1, active compounds read low",0.983
same,normalized growth,"S. cerevisiae deletion strains, locus YOR083W, strain WHI5 (second series), active compounds read low",0.998
same,normalized growth,[1],0.996
